Results on 104 compounds are retold here after PubChem BioAssay AID1792 (The Scripps Research Institute Molecular Screening Center, 2009).

What is called inhibition is the drop in the measured response relative to a control, in per cent.

The campaign covered roughly 16,000 compounds. About 130 (0.81%) were called active. The sample holds actives, similar compounds and a random draw of the others, so the mix is not that of the screen. Cut-off read from the data, not from the text of the source: active = inhibition above about 75%; inactive = the rest.

The target of the assay is NADPH oxidase 1 (Homo sapiens) (UniProt Q9Y5S8). Kind of assay: blocks human NADPH oxidase 1 activity (AID 1792). Conditions: HT29 cells, luminol chemiluminescence ROS; at 6.7 µM; active compounds read high.
NADPH oxidase 1 (Homo sapiens), sequence (Q9Y5S8 whole entry, looked up): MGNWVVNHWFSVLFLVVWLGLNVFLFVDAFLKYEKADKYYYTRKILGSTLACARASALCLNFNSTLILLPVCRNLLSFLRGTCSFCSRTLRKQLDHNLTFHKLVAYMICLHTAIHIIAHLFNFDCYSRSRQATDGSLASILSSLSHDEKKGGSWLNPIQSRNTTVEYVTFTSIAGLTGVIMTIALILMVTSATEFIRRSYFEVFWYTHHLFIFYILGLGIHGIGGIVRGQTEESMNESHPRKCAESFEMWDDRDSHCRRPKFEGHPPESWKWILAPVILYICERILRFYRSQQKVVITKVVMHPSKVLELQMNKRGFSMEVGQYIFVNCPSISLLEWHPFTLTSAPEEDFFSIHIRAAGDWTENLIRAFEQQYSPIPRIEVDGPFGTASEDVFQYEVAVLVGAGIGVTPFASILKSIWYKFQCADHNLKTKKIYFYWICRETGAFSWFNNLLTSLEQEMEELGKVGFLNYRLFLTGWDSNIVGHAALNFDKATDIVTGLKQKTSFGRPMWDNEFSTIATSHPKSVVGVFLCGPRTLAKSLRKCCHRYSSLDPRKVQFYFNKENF
Take `CC(C)(C)c1cc(NC(=O)/C(C#N)=C/c2cccc(Cl)c2Cl)c(C(N)=O)s1`: the inhibition is -9.18% (inactive).
Consider `O=C(Cn1nnc2ccccc21)NCCSCc1ccco1`, for which the inhibition is 16.2% (inactive).
Then `C=C(C)c1cccc(C(C)(C)NC(=O)CC(C)=O)c1`, with -17.3% (inactive); and `COc1ccc(OC)c(CCCc2cc(OC)ccc2OC)c1`, with -22.8% (inactive); and `O=C(NCc1cccnc1)Nc1cccc(NC(=O)NCc2cccnc2)c1F`, with -23.7% (inactive).
In the case of `O=C(Nc1ccc(C(F)(F)F)cc1)Nc1ccccc1C(=O)O`, the inhibition is -32.5% (inactive).
`CN(C)CCC(O)c1ccc2c(c1)OCCCCO2` (centres undefined): the inhibition was -25.5% (inactive).
Turning to `Cc1[nH]ncc1S(=O)(=O)c1ccc(Cl)cc1`, the inhibition was -77.8% (inactive).
In the case of `Cc1noc(C)c1S(=O)(=O)NCc1cc(F)cc2c1OCOC2`, the inhibition is -23.9% (inactive).
Regarding `CSc1ccc(C(F)(F)F)cc1NC(=S)Nc1ccccc1`, the inhibition was -18% (inactive).
Consider `N#CCc1ccc(NC(=O)c2ccccc2C(=O)Nc2ccc(CC#N)cc2)cc1`, for which the inhibition is -21.7% (inactive).
Take `O=C1C(Cl)=C(Oc2cc(Cl)c(Cl)cc2Cl)C(=O)c2ccccc21`: the inhibition is 64% (inactive).
Take `NS(=O)(=O)c1ccc(Oc2c(Cl)cccc2[N+](=O)[O-])cc1`: the inhibition was 21.2% (inactive).
Take `CC(C)(C)c1ccc(NC(=O)c2ccco2)c(NC(=O)C(Cl)(Cl)Cl)c1`: the inhibition is 6.12% (inactive).
With `CN(C)c1ccc(C=Nc2ccc(S(N)(=O)=O)cc2)cc1`, the inhibition is -7.18% (inactive).
For `COc1ccc(COCC(O)CN2CCC(C(N)=O)CC2)cc1` (centres undefined) the value was -52.2% (inactive); for `COC(OC)c1ccnc(SCC(=O)Nc2ccc(C(C)C)cc2)n1`, -5.58% (inactive); for `CC(=O)Nc1cccc(-n2nnc(SCC(=O)c3cc(-c4ccccc4)no3)n2)c1`, -33.7% (inactive).
For `CCOC(=O)/C(=N/Nc1ccccc1)C(C)=N` the value was -20% (inactive); for `Cc1ncn2cc(-c3ccc(Cl)cc3Cl)[nH]c(=O)c12`, -12% (inactive); for `CCCCNC(=O)OCCSCCS(=O)(=O)c1ccc(Cl)cc1`, -35% (inactive).
Then `O=[N+]([O-])c1ccc(N2CCOCC2)cc1`, with 23.6% (inactive).
Take `Cc1ccc(S(=O)(=O)N/N=C/c2ccc(O)cc2O)cc1`: the inhibition is -34.9% (inactive).
Then `COc1ccc(OCCC(=O)NNC(=S)Nc2cc(Cl)ccc2Cl)cc1`, with -22.8% (inactive).
Then `Cc1ccc(NC(=S)C(C#N)C(=O)N2CCCC2)c(C)c1` (centres undefined), with -73.4% (inactive); and `O=C(O)CC(CC(=O)Oc1ccccc1N1CCCCC1)c1ccccc1` (centres undefined), with -24.8% (inactive); and `Cc1cc(C(=O)NNC(=O)c2cc(C)n(C(C)(C)C)n2)no1`, with -45.9% (inactive).
Then `COc1cccc(NC(=S)N(CCC#N)C2CCCCC2)c1`, with -44.9% (inactive); and `N#Cc1cncc(Br)c1`, with -66.5% (inactive).
Consider `COC(=O)c1ccccc1-c1c2ccc(=O)cc-2oc2cc(O)ccc12`, for which the inhibition is -13% (inactive).
`O=C1c2ccccc2C(=O)N1CNc1ccc(C2CCCCC2)cc1`: the inhibition is -10.4% (inactive).
Turning to `O=C(NNC(=O)C1c2ccccc2Oc2ccccc21)c1cccc(F)c1`, the inhibition is -30.2% (inactive).
Consider `O=C(O)CC(CC(=O)O)c1ccc(C(F)(F)F)cc1`, for which the inhibition was -30.4% (inactive).
Then `Clc1ccc(-c2csc(N/N=C\c3ccn[nH]3)n2)cc1`, with 19% (inactive).
Consider `FC(F)(F)c1cccc(-n2c(-c3ccncc3)n[nH]c2=S)c1`, for which the inhibition is -29.9% (inactive).
Turning to `O=C(Nc1ccccc1C(F)(F)F)N1CCCC1c1cccnc1` (centres undefined), the inhibition was -8.11% (inactive).
Turning to `CC1=CC(=O)C(CCC2=CC(=O)C(C)=CC2=O)=CC1=O`, the inhibition was 87.8% (active).
Turning to `COc1cccc(NC(=S)NNC(=S)NC2CC3CCC2C3)c1` (centres undefined), the inhibition is 87.8% (active).
For `OC(CNCc1ccc2c(c1)OCO2)COc1ccccc1` (centres undefined) the value was -16.2% (inactive); for `O=S(=O)(Cc1nnc(-c2cc(Cl)cc(Cl)c2)o1)c1ccc(Cl)cc1`, -4.49% (inactive); for `CSc1ccc(Br)cc1`, -59.5% (inactive).
Regarding `O=C(NC(=S)Nc1nc(-c2ccc(Cl)cc2)cs1)C1CC1`, the inhibition is -57.1% (inactive).
Take `CSc1n[nH]c(=O)n1-c1cccc(C(F)(F)F)c1`: the inhibition was -36.5% (inactive).
For `COc1ccc(NC(=O)C2CC(C)=C(C)CC2C(=O)O)c(N2CCOCC2)n1` (centres undefined) the value was -11.6% (inactive); for `COc1cc(OC)nc(/N=C/c2nc(-c3ccccc3)oc2O)n1`, 16.6% (inactive).
For `CC(C)c1ccc(N2C(=O)/C(=C\c3ccc(-c4ccc([N+](=O)[O-])cc4)o3)SC2=S)cc1`, the inhibition was -23.7% (inactive).
Consider `CCOC(=O)c1sc(SC)c(-c2ccccc2)c1N`, for which the inhibition was 0% (inactive).
For `Cc1ccc(C(=O)N2CCN(c3cccc4[nH]ccc34)CC2)cc1` the value was 76% (active); for `Cc1nn2c(=O)c3c4c(sc3nc2[nH]c1=O)CCCC4`, -87% (inactive); for `CC(=O)Nc1ccc(F)cc1F`, -7.89% (inactive).
Then `O=C1OC2(CCCCC2)OC1c1ccccc1` (centres undefined), with -30.5% (inactive); and `CSc1sc(C(=O)NC2CC2)c(-c2ccc(Cl)cc2)c1C#N`, with -9.35% (inactive).
For `FC(F)(F)c1cc(-c2ccc(Br)cc2)n[nH]1` the value was -47% (inactive).
On to `Cc1c(C(=O)Nc2ccccc2)sc2cc(C(C)(C)C)sc12`, for which the inhibition is 4.35% (inactive).
For `CSc1nnc(SC)n1CCNC(=O)Nc1cccc(Cl)c1`, the inhibition is -65% (inactive).
For `Cc1onc(-c2ccccc2)c1C(=O)Sc1ccc(C(F)(F)F)cn1` the value was -30.5% (inactive); for `Cc1oc(-c2ccc(Cl)cc2)cc1C(=O)N1CCN(Cc2ccccc2)CC1`, -19.5% (inactive).
With `O=C(CSC1=NCCc2ccccc21)Nc1ccc(F)cc1F`, the inhibition is 0% (inactive).
For `CN(C)NC(=O)c1csnc1-c1c(Cl)cccc1Cl` the value was -20.2% (inactive); for `O=C(Cn1c(=Nc2ccc(F)cc2)oc2ccccc2c1=O)c1ccccc1`, -0.92% (inactive); for `COC(=O)c1sccc1-c1ccc(/C(C)=N/NC(N)=O)o1`, -53.5% (inactive).
`CCOC(=O)/C(C#N)=C/c1ccc(-c2nccs2)cc1C(C)(C)C`: the inhibition is 8.33% (inactive).
Take `O=C1C=C(NNc2ccccc2)CCC1`: the inhibition was -9.52% (inactive).
For `N/C(Cc1ccc(F)cc1F)=N\OC(=O)c1cccc(C(F)(F)F)c1` the value was -67.4% (inactive); for `Cc1nc(-c2ccccn2)n2nnnc2c1Cl`, -68.7% (inactive).
Then `Cc1ccc(S(C)(=O)=NC(=O)NS(=O)(=O)Oc2ccc(Cl)cc2Cl)cc1` (centres undefined), with -64.7% (inactive); and `CC(C)CC(NC(=O)OC(C)(C)C)C(=O)OCc1ccc(CC(=O)O)cc1` (centres undefined), with -5% (inactive).
Regarding `N#Cc1c(C2CCCCC2)[nH]c(=S)[nH]c1=O`, the inhibition is -8.73% (inactive).
For `O=C1C(Nc2ccccc2)=CC(c2ccc([N+](=O)[O-])cc2)N1c1ccccc1` (centres undefined) the value was -5.43% (inactive); for `CN(C)/C=N/NC(=O)c1nc(-c2cccc(-n3cccc3)c2)no1`, 18.8% (inactive).
Then `CCOC(=O)c1sc2ccccc2c1N`, with -25.5% (inactive); and `COc1cc(C=C(C#N)C#N)cc(OC(C)=O)c1OC(C)=O`, with 93.6% (active).
As to `O=C(NCc1ccccc1)c1cc2sccc2s1`, the inhibition is -33% (inactive).
With `O=[N+]([O-])c1ccc(CSc2nc3cc(Cl)c(F)cc3[nH]2)cc1`, the inhibition was 10.8% (inactive).
With `CSc1nc(-n2nc(C)cc2C)nc(-c2ccco2)c1C#N`, the inhibition is -107% (inactive).
Then `Cn1nc(-c2ccccc2)cc1N`, with 12.5% (inactive); and `NNC(=O)c1ccc(Cl)cc1Cl`, with -29.6% (inactive).
As for `O=C(N[C@@H](Cc1ccc(O)cc1)C(=O)O)OCc1ccccc1`, the inhibition is -6.06% (inactive).
Regarding `O=S(=O)(Cc1cccc(C(F)(F)F)c1)NCc1ccc2c(c1)OCO2`, the inhibition is -29.2% (inactive).
As for `COc1ccc(/C(C)=N/Nc2c([N+](=O)[O-])cc(C(F)(F)F)cc2[N+](=O)[O-])cc1CC#N`, the inhibition is -38.4% (inactive).
`Cc1ccc2sc(NC(=O)NC(=O)c3c(Cl)cccc3Cl)nc2c1`: the inhibition is -14.9% (inactive).
As to `Cn1c(=O)c(/C(N)=N/OC(=O)c2ccccc2Cl)cn(-c2ccccc2)c1=O`, the inhibition is -28.3% (inactive).
For `CCOC(=O)Cc1cnc(NN=C2C3CC4CC(C3)CC2C4)s1` the value was 55.1% (inactive); for `O=C(NCc1cc2ccccc2s1)C1CN(C(c2ccccc2)c2ccccc2)C1`, -2.49% (inactive).
Then `NC(=O)c1ccc(-c2csnn2)cc1`, with -4.63% (inactive); and `CCCCCCCCCCCCCC#CC(O)C(N)CO` (centres undefined), with -24.7% (inactive).
For the compound `Cc1cc(Cl)ccc1NC(=S)NNC(=S)Nc1ccc(F)cc1`, the inhibition is 87.6% (active).
As to `C#CC(C)(CC)OCC(O)CS(=O)(=O)O` (centres undefined), the inhibition is -13.2% (inactive).
Turning to `c1ccc(CN2CCN(Cn3nnc4ccccc43)CC2)cc1`, the inhibition was -54.1% (inactive).
Then `COc1cccc2c1c(NS(=O)(=O)c1cn(C)cn1)nn2C`, with -41.2% (inactive).
As to `Cc1ccc(OC(=O)c2nn(-c3ccccc3)nc2C)c([N+](=O)[O-])n1`, the inhibition is -75.6% (inactive).
For `O=C(c1ccccc1I)c1c[nH]c2ccccc12`, the inhibition is 13.6% (inactive).
Then `COC(=O)c1sc(S(C)=O)c(-c2ccon2)c1C` (centres undefined), with -55.1% (inactive).
Then `Clc1ccc(CO/N=C/c2nc3ccccc3s2)cc1`, with -46.7% (inactive).
Take `CCCCC#Cc1cncc(C(=O)NNC(=O)Nc2ccc(Cl)cc2)c1`: the inhibition was 11.2% (inactive).
For `N#Cc1ccc(N2CCN(C(=O)c3ccco3)CC2)cc1` the value was -5.71% (inactive).
For `O=C(O)c1ncoc1-c1cccc(Cl)c1` the value was -52.4% (inactive); for `COC(=O)c1c(C)noc1-c1ccno1`, -21.7% (inactive); for `Cc1[nH]c2c(F)cc(F)cc2c(=O)c1I`, -29.2% (inactive).
In the case of `CN([C@H]1CCN2CCc3ccccc3C2C1)S(C)(=O)=O` (some centres undefined), the inhibition is -68.5% (inactive).
Then `O=S(=O)(c1ccc(Cl)cc1)n1nccc1/C=C/c1cccs1`, with -18.9% (inactive).
For the compound `CC(OC(=O)c1cccc(Cl)c1)c1ccc[n+](C)c1` (centres undefined), the inhibition was -47.2% (inactive).
Then `Cc1ccc(S(=O)(=O)NNC(=S)NC(C)(C)C)cc1`, with -24.1% (inactive).
Regarding `COc1ccccc1N1CCN(C/C(N)=N/O)CC1`, the inhibition was -72.5% (inactive).
